PubChem BioAssay AID651704 (Broad Institute, 2012)
Values joined by “and” are separate entries in the source; they are usually repeats but may differ in a detail not shown here. Identical values can stand only once. Screen size: about 350,000 compounds; about 1,600 (0.46%) were called active. Shown is part of a subset that was picked to be rich in actives. A number with no mark means an inactive call.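 Rule for the calls: active = every replicate reaching a set inhibition limit, whatever the replicate mean (cut at about 25% in these data); inconclusive = mean inhibition reaches that limit but some replicates miss it; inactive = the rest.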

The compounds below were run against Protein AF-9 (Homo sapiens) (UniProt P42568) (assay: inhibitors of AF4 peptide binding to AF9, primary screen, biochemical, AlphaScreen, biotin-AF4 peptide, FLAG-AF9, single point (AID 651704;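 note: 0% = plate neutral control median and 100% = total signal loss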)). Conditions: at 10 µM, stronger effect = higher value.
Sequence of Protein AF-9 (Homo sapiens) (P42568 whole entry, looked up): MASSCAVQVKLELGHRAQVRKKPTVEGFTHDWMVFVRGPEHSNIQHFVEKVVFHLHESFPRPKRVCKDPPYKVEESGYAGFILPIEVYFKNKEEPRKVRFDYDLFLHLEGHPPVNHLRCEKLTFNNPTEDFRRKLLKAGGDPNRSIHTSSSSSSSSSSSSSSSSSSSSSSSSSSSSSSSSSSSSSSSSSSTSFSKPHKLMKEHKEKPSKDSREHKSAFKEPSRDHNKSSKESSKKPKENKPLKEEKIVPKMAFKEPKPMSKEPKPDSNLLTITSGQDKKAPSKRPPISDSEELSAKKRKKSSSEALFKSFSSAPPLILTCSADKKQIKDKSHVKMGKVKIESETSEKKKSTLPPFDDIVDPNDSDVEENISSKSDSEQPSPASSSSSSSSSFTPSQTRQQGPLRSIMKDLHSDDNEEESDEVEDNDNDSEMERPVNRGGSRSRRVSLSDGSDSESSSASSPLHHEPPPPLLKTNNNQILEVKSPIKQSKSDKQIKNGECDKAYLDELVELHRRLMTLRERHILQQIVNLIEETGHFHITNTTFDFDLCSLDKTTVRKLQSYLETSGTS
In the case of `Cc1cc2oc3ccc(NCCC4CCCN4C)cc3c(=O)c2cc1C` (configuration not stated), the inhibition was 27.8% (active).
In the case of `COc1ccc(C(=O)COC(=O)c2ccc([N+](=O)[O-])s2)cc1OC`, the inhibition was -0.958%.
Work on `Cc1ccccc1S(=O)(=O)N1CC(=O)N2[C@H](CO)[C@@H](c3ccc(C#Cc4ccccc4)cc3)[C@H]2C1` yielded an inhibition of -0.846%.
`CCCNC(=O)N1CC2(CCN(Cc3ccc(F)cc3)CC2)c2c([nH]c3cc(OC)ccc23)[C@@H]1CO` was tested, and the inhibition was 29.6% (active).
`CCN(CC(=O)Nc1ccc(NC(C)=O)cc1)C(=O)C1CC(=O)N(Cc2ccc(C)cc2)C1` (configuration not stated) was tested, and the inhibition was 9.28%.
`Cc1ccc(Nc2cc(C)nc3c(C)ccc([N+](=O)[O-])c23)cc1` was tested, and the inhibition was 33.4% (active).
Compound `O=C(CN1CCOCC1)N1CCCCN2[C@H](C1)[C@H](c1ccc(-c3ccccc3F)cc1)[C@@H]2CO` has an inhibition of -4.58%.
`O=C(N[C@H]1CC[C@H](CCn2cc(C3(O)CCCC3)nn2)O[C@H]1CO)C1CC1` was tested, and the inhibition was -0.223%.
`O=C(C[C@@H]1CC[C@H]2[C@@H](COC[C@H](O)CN2S(=O)(=O)c2ccccc2)O1)NCCN1CCCC1` was tested, and the inhibition was -0.246%.
In the case of `CC(=O)Nc1cc(-c2ccc(N3CCN(C)CC3)cc2)cn2c(-c3cccc(C(=O)N(C)C)c3)cnc12`, the inhibition was 9.58%.
`CCC(=O)N1CC2(C1)[C@@H](c1ccc(-c3ccc(C#N)cc3)cc1)[C@H](CO)N2C(C)=O` was tested, and the inhibition was -2.76%.
For `C[C@@H]1CN([C@H](C)CO)C(=O)c2c(c3ccccc3n2C)-c2ccccc2CO[C@H]1CN(C)Cc1ccc(F)cc1`, the inhibition was -2.73%.
`COc1ccc2c3c(n(C)c2c1)[C@@H](CO)N(Cc1ccncc1)CC31CN(C(=O)C2CCCCC2)C1` was tested, and the inhibition was -2.52%.
In the case of `CN1C(=O)c2cc(NC(=O)c3ccno3)ccc2OC[C@H]2O[C@@H](CC(=O)NCC(F)(F)F)CC[C@@H]21`, the inhibition was -0.947%.
`COc1ccc2c3c([nH]c2c1)[C@H](CO)N(Cc1cccc(F)c1)CC31CCN(Cc2ccccn2)CC1` gave an inhibition of 6.18%.
`O=[N+]([O-])c1ccccc1Nc1ccc(O)cc1` was tested, and the inhibition was 28.1% (active).
For `Cc1cc(=O)n2nc(N3CCCC(C(=O)NCc4cccc(Cl)c4)C3)sc2n1` (configuration not stated), the inhibition was 2.52%.
With `Cc1ccc(S(=O)(=O)N2C[C@@H](O)COC[C@@H]3O[C@H](CC(=O)NCCCN(C)C)CC[C@H]32)cc1` the inhibition was -2.12%.
`COc1ccc2c3c(n(C)c2c1)[C@@H](CO)N(C(C)=O)CC31CCN(Cc2nccs2)CC1` showed an inhibition of 3.54%.
`COc1ccccc1S(=O)(=O)N(C)C[C@@H]1Oc2cc(C#CCC3CCCC3)ccc2S(=O)(=O)N([C@H](C)CO)C[C@H]1C` was tested, and the inhibition was 2.17%.
`CCCC#Cc1ccc([C@@H]2[C@@H](CO)N3C(=O)CN(C(=O)c4ccncc4)C[C@@H]23)cc1` gave an inhibition of -2.52%.
For `CCN(CC)CCOc1ccc2c(c1)C(=NNC(=O)c1ccccn1)c1cc(OCCN(CC)CC)ccc1-2`, the inhibition was 56.9% (active).
With `COc1ccccc1C(=O)Nc1ccc2c(c1)C(=O)N(C)C[C@@H](OC)[C@@H](C)CN(C)[C@H](C)CO2` the inhibition was -2.27%.
In the case of `CC(=O)c1cccc(-c2cnc3c(NC=O)cc(-c4cccc(C(=O)N(C)C)c4)cn23)c1`, the inhibition was -1.2%.
In the case of `CC(C)CC#Cc1ccc([C@@H]2[C@@H](CO)N3C(=O)CN(C(=O)Nc4ccc(F)cc4)C[C@H]23)cc1`, the inhibition was 5.86%.
For `CN(Cc1ccccc1F)c1cc2c(c3c1ccn3C)C1CCC2O1` (configuration not stated), the inhibition was 28.6% (active).
`CCC(=O)N1[C@@H](CO)[C@@H](c2ccccc2)C12CN(C(=O)c1cnccn1)C2` was tested, and the inhibition was -4.68%.
With `COc1cccc2c1C(=O)c1c(O)c3c(c(O)c1C2=O)CC(O)(C(C)=NNC(=O)c1ccc(Cl)c(Cl)c1)CC3OC1CC(N)C(O)C(C)O1` (configuration not stated) the inhibition was 33.8% (active).
Work on `O=S(=O)(NC1CCCCC1N1CCC(O)CC1)c1ccc(Cl)cc1` (configuration not stated) yielded an inhibition of 3.3%.
`COc1ccc(C(=O)C2CCCN(Cc3ccc4nonc4c3)C2)c(C)c1` (configuration not stated) was tested, and the inhibition was 29.4% (active).
With `O=C(CNC(=O)OCc1ccccc1)NC1CCCCNC1=O` (configuration not stated) the inhibition was 48% (active).
Work on `CCCC#Cc1ccc([C@H]2[C@@H](CO)N3C(=O)CN(C(=O)c4ccncc4)C[C@@H]23)cc1` yielded an inhibition of -4.03%.
`C[C@@H]1CN([C@H](C)CO)C(=O)Cc2cc(N(C)C)ccc2O[C@@H]1CN(C)Cc1ccccc1` was tested, and the inhibition was 3.48%.
Compound `C[C@@H]1CCCCO[C@@H](CN(C)Cc2ccncc2)[C@H](C)CN([C@H](C)CO)C(=O)c2cc(N(C)C)ccc2O1` has an inhibition of 1.48%.
`N#C[C@@H]1[C@H](c2ccccc2-c2cccc(F)c2)[C@@H](CO)N1C(=O)CN1CCOCC1` showed an inhibition of -3.02%.
In the case of `CN1C(=O)c2cc(NC(=O)C3CCCC3)ccc2OC[C@@H]2O[C@@H](CC(=O)NCCc3ccncc3)CC[C@@H]21`, the inhibition was 1.93%.
For `C[C@@H]1CCCCO[C@H](CN(C)C(=O)C2CCCCC2)[C@@H](C)CN([C@@H](C)CO)C(=O)c2cc(NC(=O)Nc3ccccc3)ccc2O1`, the inhibition was 5.54%.
`C/C=C/c1ccc([C@@H]2[C@H](CO)N(CC3CCCC3)C23CN(C(=O)CC2CC2)C3)cc1` gave an inhibition of 5.28%.
For `O=C(NCCCN1CCN(c2ccc(F)cc2)CC1)Nc1ccc([N+](=O)[O-])cc1`, the inhibition was 25.7% (active).
`CN1CCN(C(=O)C[C@H]2C[C@@H]3c4cc(NC(=O)Nc5ccc(C(F)(F)F)cc5)ccc4O[C@@H]3[C@H](CO)O2)CC1` showed an inhibition of 6.81%.
Compound `C[C@@H]1CCCCO[C@H](CN(C)S(=O)(=O)c2cn(C)cn2)[C@@H](C)CN([C@@H](C)CO)C(=O)c2cc(NC(=O)CCC(F)(F)F)ccc2O1` has an inhibition of -0.444%.
Work on `Cc1ccc(Nc2nc(Cl)c(C=O)s2)cc1` yielded an inhibition of -4.45%.
Compound `O=C(C[C@@H]1CC[C@H](NC(=O)c2ccncc2)[C@@H](CO)O1)Nc1ccc(-c2ccccc2)cc1` has an inhibition of -2.25%.
`C/C(=N\NC(=O)c1ccccc1F)c1ccccn1` showed an inhibition of -1.33%.
With `O=C(NCCNc1ccccc1[N+](=O)[O-])c1ccccc1F` the inhibition was 0.524%.
With `COc1ccc2c3c(n(C)c2c1)[C@@H](CO)N(Cc1ccccc1F)CC31CCN(C(=O)C2CCOCC2)CC1` the inhibition was 1.15%.
`COc1ccc(C(=O)C2CCCN(Cc3cccn3-c3ccccn3)C2)c(C)c1` (configuration not stated) was tested, and the inhibition was 11.3%.
`COCC(=O)Nc1ccc2c(c1)OC[C@@H](C)N(Cc1cocn1)C[C@@H](C)[C@@H](OC)CN(C)C2=O` was tested, and the inhibition was -2.07%.
For `O=C(NCCCN1CCOCC1)c1cc(-c2ccc(Cl)cc2)on1`, the inhibition was -5.39%.
In the case of `O=C(c1ccc(F)cc1)n1cc(C(=S)N2CCOCC2)c2ccccc21`, the inhibition was 9.22%.
In the case of `Cc1cccc(S(=O)(=O)N2CCCCN3[C@@H](CO)[C@H](c4ccc(-c5cccnc5)cc4)[C@@H]3C2)c1`, the inhibition was -0.659%.
In the case of `Cc1noc(C)c1COc1ccc(C(=O)NCCOc2ccccc2)cc1`, the inhibition was -1.51%.
`Cc1ccc(N2CC(C(=O)NCCS(=O)(=O)N3CCN(c4ccccc4)CC3)CC2=O)cc1` (configuration not stated) was tested, and the inhibition was 0.43%.
In the case of `CO[C@@H]1CN(C)C(=O)c2ccc(NC(=O)c3ccccc3F)cc2OC[C@@H](C)N(CC2CCOCC2)C[C@H]1C`, the inhibition was 1.64%.
In the case of `COc1ccc2c3c([nH]c2c1)[C@@H](CO)N(Cc1cccc(F)c1)CC31CN(CC2CC2)C1`, the inhibition was 23.8%.
With `COc1ccccc1NC(=O)N(C)C[C@@H]1Oc2ncc(C#CCC(C)C)cc2C(=O)N([C@@H](C)CO)C[C@@H]1C` the inhibition was -1.7%.
`C#CCOCCOCCOCCNc1nc(N2CCN(C(=O)[C@H](CCCN=C(N)N)n3cc(C(N)[C@@H](C)CC)nn3)CC2)nc(N2CCN(C(=O)[C@H](CO)n3cc([C@@H](N)C(C)C)nn3)CC2)n1` (some centres not stated) was tested, and the inhibition was 29.3% (active).
With `N#C[C@@H]1[C@H](c2ccccc2-c2cccc(F)c2)[C@@H](CO)N1C(=O)C1CCCC1` the inhibition was -0.992%.
In the case of `COc1ccccc1NC(=O)N1CCCCN2[C@H](CO)[C@H](c3ccc(C#CC4CC4)cc3)[C@@H]2C1`, the inhibition was 6.56%.
`C[C@@H]1CCCCO[C@H](CN(C)C(=O)Nc2ccc(C(F)(F)F)cc2)[C@@H](C)CN([C@@H](C)CO)C(=O)c2cc(NS(=O)(=O)c3cccs3)ccc2O1` gave an inhibition of 2.48%.
For `N#Cc1ccc(-c2ccc(C3[C@@H]4CN(S(=O)(=O)c5ccccc5F)C[C@H]3N4)cc2)cc1` (some centres not stated), the inhibition was -2.55% and -2.34%.
With `CCOc1cc(N2CCOCC2)c(OCC)cc1NC(=O)C1=NN(c2cccc(C)c2)C(=O)CC1` the inhibition was 31.5% (active).
`CN(C)C(CNC(=O)c1ccc(OCc2cn3ccccc3n2)cc1)c1ccco1` (configuration not stated) gave an inhibition of 0.31%.
`Cc1cccc(OCC(O)CN2CCN(S(=O)(=O)c3ccc(C)cc3C)CC2)c1` (configuration not stated) was tested, and the inhibition was 35.7% (active).
Work on `Cc1ccc(CN2CCN(c3ncccn3)CC2)c(C)c1` yielded an inhibition of -1.37%.
`Cc1ccccc1C(=O)Nc1ccccc1NC(=O)c1ccccc1C` gave an inhibition of 0.679%.
`CN(C)C(=O)c1cccc(-c2ccc3c(c2)[C@H]2[C@H](CCN2S(=O)(=O)c2cn(C)cn2)[C@@H](CO)N3)c1` was tested, and the inhibition was -3.61%.
Work on `O=C(C1CCCC1)N1CC(=O)N2[C@H](C1)[C@@H](c1ccc(-c3cccnc3)cc1)[C@@H]2CO` yielded an inhibition of -2.09%.
Work on `CCOC(=O)c1ccc(NC(=O)C2CC(=O)N(c3ccc4c(c3)OCCO4)C2)cc1` (configuration not stated) yielded an inhibition of -0.164%.
Work on `COc1ccc(CN(C)C[C@@H]2OCCCC[C@H](C)Oc3ccc(NS(=O)(=O)c4cccs4)cc3C(=O)N([C@H](C)CO)C[C@@H]2C)cc1` yielded an inhibition of 5.32%.
Compound `O=C([C@H]1N[C@H]2c3ccc(-c4ccccc4)c(=O)n3C[C@H]2[C@@H]1CO)N1CCOCC1` has an inhibition of -1.96%.
`COc1ccc2c3c(n(C)c2c1)[C@@H](CO)N(Cc1ccccc1)CC31CN(C(=O)C2CC2)C1` was tested, and the inhibition was 2.25%.
`C#CCOCCOCCOCCNc1nc(N2CCN(C(=O)[C@H](CCC(=O)O)n3cc(C(N)CO)nn3)CC2)nc(N2CCN(C(=O)[C@H](Cc3ccc(O)cc3)n3cc(C(N)[C@H](C)CC)nn3)CC2)n1` (some centres not stated) showed an inhibition of 2.1%.
`COC(=O)c1cc(S(=O)(=O)NCC2CCN(Cc3ccc(Cl)cc3)CC2)cn1C` was tested, and the inhibition was 5.58%.
`COc1ccc(S(=O)(=O)NC[C@@H]2CC[C@@H]3[C@@H](CN3Cc3cc(F)ccc3F)O2)cc1` gave an inhibition of 17.9%.
`CN(C)C(=O)c1cccc(-c2cnc3c(NC=O)cc(-c4ccc(F)cc4)cn23)c1` showed an inhibition of 3.38%.
`CN(C)C(=O)c1ccc(-c2ccccc2[C@@H]2[C@@H](C#N)N(C(=O)C3CCCC3)[C@H]2CO)cc1` gave an inhibition of -1.75%.
In the case of `CC(=O)Nc1cc(-c2ccc(N3CCN(C)CC3)cc2)cn2c(-c3ccc(F)cc3)cnc12`, the inhibition was 26.2% (active).
In the case of `N#C[C@@H]1[C@@H](c2ccccc2C2=CCCC2)[C@H](CO)N1C(=O)NC1CCCC1`, the inhibition was 2.11%.
In the case of `O=S(=O)(NC1CCCCC1N1CCN(c2ccccc2F)CC1)c1ccccc1` (configuration not stated), the inhibition was 5.55%.
For `Cc1ccc(S(=O)(=O)N2C[C@H](O)COC[C@@H]3O[C@@H](CC(=O)NCC4CCCCC4)CC[C@H]32)cc1`, the inhibition was 27% (active).
`O=[N+]([O-])c1ccccc1NCc1ccccc1Cl` showed an inhibition of -5.33%.
For `CO[C@@H]1CN(C)C(=O)c2cc(NS(=O)(=O)c3ccccc3C)ccc2OC[C@@H](C)N(S(C)(=O)=O)C[C@@H]1C`, the inhibition was -4%.
`COc1ccccc1C#Cc1ccc([C@@H]2[C@H](CO)N3CCCCN(C(=O)C4CCCC4)C[C@@H]23)cc1` showed an inhibition of 6.51%.
Compound `CCOC(=O)c1[nH]ncc1CN1CCCC(C(=O)c2ccc(OC)cc2C)C1` (configuration not stated) has an inhibition of -1.02%.
For `CCCC#Cc1ccc([C@H]2[C@H]3CN(C(=O)c4cccnc4)CC(=O)N3[C@H]2CO)cc1`, the inhibition was 27.2% (active).
`COC(=O)c1c(C)oc(C)c1S(=O)(=O)Nc1ccc(C(C)C)cc1` was tested, and the inhibition was 0.192%.
